# Columns and labels:
# Experiment in all cases: DAPPL (digital affinity profiling via proximity ligation, sequencing); 10 mM Tris-HCl pH 7.5, 50 mM NaCl, 1 mM DTT, 4% glycerol, room temperature, 30 min; GST-TFs on glutathione beads, 16-mer random dsDNA library, 0.1% formaldehyde crosslink after washing; high values mean tight binding
# Conditions in all cases: protein: recombinant; tags: N-terminal GST; dsDNA, one strand shown
# FEV = molecular target: T1, FEV (Homo sapiens, UniProt Q99581 1-238)
# T1 sequence: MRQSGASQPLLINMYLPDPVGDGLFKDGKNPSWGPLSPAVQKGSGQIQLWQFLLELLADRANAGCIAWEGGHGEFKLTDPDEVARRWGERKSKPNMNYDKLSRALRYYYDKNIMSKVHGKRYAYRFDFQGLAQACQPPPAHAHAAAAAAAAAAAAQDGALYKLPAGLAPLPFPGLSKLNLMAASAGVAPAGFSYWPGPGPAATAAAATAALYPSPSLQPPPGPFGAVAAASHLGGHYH
# How it was run: (§1)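 After expression in yeast as GST fusions, human transcription factors were bound to glutathione beads, DNA-barcoded and mixed with a tag-only sample. The pools were incubated with 200 nmole of a 16-mer random double-stranded DNA library in Tris/NaCl/DTT/glycerol buffer (30 min, room temperature), washed and crosslinked with 0.1% formaldehyde. Proximity ligation with BsaI/T4 ligase ran for 1 h at 37 °C, before PCR amplification and sequencing on an Illumina NextSeq500. Binding signal is a hexamer's read frequency for a factor divided by its frequency for the tag-only sample.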
# ETV5 = ETV5 (Homo sapiens, UniProt P41161 1-510)
# ETV5, sequence (P41161 whole entry): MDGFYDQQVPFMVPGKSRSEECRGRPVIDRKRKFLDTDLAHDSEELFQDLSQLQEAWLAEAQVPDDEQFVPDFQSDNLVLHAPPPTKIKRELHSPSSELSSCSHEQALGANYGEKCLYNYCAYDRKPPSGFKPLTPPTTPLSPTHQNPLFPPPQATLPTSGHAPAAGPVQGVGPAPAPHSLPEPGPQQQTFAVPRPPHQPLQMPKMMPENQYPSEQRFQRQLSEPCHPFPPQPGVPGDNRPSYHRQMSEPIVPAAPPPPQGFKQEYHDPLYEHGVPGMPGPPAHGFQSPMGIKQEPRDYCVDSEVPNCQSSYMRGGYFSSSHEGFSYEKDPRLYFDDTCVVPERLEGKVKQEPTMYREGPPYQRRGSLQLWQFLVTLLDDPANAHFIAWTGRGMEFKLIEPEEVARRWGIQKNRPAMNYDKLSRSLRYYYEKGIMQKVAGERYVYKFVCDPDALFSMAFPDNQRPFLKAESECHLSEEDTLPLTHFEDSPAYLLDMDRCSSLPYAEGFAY
# How it was run: as §1
# SPIC = molecular target: T2, SPIC (Homo sapiens, UniProt Q8N5J4 1-248)
# T2 sequence: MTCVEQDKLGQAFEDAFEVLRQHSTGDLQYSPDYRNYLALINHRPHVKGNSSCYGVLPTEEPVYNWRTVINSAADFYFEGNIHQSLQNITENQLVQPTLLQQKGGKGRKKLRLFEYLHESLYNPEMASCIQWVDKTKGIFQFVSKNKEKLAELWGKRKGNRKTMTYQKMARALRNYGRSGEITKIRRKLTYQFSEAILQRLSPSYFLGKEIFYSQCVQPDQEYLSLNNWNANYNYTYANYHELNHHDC
# How it was run: as §1
# ELF4 = ELF4 (Homo sapiens, UniProt Q99607 1-663)
# ELF4, sequence (Q99607 whole entry): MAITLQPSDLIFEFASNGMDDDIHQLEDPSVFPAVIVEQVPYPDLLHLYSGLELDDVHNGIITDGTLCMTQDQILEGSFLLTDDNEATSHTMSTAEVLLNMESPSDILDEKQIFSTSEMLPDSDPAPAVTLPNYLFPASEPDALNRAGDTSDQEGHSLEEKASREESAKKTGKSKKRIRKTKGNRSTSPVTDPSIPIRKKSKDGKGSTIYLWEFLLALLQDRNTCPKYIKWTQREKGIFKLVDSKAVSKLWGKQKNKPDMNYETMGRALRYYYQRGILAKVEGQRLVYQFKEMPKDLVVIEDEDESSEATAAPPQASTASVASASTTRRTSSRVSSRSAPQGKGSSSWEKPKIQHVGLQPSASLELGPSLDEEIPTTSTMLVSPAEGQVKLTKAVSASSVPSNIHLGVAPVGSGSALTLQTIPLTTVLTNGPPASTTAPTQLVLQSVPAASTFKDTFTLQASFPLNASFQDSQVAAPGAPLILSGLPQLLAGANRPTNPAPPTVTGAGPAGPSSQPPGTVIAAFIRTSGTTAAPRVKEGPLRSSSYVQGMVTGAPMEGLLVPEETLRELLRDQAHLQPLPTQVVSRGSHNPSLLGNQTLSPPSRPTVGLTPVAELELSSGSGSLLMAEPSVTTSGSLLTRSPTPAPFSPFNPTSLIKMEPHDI
# How it was run: as §1
# ELK4 = molecular target: T3, ELK4 (Homo sapiens, UniProt P28324-2 1-405)
# T3 sequence: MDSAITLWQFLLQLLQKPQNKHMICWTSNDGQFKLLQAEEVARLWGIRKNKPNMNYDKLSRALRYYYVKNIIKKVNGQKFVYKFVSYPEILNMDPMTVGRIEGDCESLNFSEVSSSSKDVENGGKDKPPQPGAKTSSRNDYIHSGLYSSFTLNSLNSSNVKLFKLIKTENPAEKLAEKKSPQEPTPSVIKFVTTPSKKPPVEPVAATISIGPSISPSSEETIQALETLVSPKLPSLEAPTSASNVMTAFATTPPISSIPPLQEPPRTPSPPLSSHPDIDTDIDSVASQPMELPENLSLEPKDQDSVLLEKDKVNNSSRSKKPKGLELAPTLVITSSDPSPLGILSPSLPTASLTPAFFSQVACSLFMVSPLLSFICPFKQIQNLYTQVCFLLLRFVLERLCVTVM
# How it was run: as §1
# ETV2 = molecular target: T4, ETV2 (Homo sapiens, UniProt O00321 1-342)
# T4 sequence: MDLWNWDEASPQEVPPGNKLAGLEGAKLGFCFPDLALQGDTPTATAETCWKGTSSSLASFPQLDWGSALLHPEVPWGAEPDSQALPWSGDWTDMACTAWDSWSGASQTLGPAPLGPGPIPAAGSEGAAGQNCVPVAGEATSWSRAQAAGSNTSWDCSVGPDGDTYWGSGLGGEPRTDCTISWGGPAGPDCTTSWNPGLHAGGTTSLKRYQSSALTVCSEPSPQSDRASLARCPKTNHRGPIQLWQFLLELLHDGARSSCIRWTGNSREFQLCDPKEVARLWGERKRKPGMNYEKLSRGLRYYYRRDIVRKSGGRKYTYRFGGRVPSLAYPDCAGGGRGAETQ
# How it was run: as §1
# ELF3 = molecular target: T5, ELF3 (Homo sapiens, UniProt P78545 1-371)
# T5 sequence: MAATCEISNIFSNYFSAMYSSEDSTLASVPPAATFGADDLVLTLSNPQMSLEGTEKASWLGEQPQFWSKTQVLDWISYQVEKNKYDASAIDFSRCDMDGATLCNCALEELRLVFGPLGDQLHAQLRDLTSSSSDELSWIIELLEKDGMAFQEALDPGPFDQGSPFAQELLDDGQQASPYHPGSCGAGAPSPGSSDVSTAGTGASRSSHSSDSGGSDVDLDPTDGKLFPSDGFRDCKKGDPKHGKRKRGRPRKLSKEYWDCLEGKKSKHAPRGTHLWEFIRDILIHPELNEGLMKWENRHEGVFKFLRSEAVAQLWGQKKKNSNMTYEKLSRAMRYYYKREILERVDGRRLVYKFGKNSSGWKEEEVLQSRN
# How it was run: as §1
# ETV1 = ETV1 (Homo sapiens, UniProt P50549 1-477)
# ETV1, sequence (P50549 whole entry): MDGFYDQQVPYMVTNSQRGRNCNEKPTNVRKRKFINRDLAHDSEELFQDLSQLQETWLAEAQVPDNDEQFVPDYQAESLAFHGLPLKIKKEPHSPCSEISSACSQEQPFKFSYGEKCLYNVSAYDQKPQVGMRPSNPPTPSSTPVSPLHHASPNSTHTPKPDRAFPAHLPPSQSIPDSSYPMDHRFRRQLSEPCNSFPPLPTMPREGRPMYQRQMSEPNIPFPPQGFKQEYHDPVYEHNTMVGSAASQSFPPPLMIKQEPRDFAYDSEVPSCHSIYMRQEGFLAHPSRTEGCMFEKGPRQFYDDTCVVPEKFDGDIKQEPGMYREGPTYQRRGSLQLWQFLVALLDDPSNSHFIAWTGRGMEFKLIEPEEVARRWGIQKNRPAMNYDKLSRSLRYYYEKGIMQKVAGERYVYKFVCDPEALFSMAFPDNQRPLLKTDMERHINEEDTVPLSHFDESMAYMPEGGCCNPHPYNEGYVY
# How it was run: as §1
# ERF = molecular target: T6, ERF (Homo sapiens, UniProt P50548 1-548)
# T6 sequence: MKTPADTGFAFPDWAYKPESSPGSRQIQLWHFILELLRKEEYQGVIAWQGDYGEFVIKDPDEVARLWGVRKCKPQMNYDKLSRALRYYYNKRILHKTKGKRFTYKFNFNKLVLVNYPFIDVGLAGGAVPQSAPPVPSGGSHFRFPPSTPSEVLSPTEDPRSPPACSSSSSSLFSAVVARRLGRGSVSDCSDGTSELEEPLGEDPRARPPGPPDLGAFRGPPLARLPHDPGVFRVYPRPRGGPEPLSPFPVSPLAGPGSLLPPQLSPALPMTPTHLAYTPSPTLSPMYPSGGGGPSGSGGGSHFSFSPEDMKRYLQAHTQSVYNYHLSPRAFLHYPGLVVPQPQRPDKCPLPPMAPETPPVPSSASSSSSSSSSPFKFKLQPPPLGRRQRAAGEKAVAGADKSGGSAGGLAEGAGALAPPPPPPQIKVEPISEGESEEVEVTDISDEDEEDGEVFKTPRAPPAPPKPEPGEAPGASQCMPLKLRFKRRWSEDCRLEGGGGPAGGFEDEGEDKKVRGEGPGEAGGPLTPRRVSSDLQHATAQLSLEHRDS
# How it was run: as §1
# ETV3L = molecular target: T7, ETV3L (Homo sapiens, UniProt Q6ZN32 1-361)
# T7 sequence: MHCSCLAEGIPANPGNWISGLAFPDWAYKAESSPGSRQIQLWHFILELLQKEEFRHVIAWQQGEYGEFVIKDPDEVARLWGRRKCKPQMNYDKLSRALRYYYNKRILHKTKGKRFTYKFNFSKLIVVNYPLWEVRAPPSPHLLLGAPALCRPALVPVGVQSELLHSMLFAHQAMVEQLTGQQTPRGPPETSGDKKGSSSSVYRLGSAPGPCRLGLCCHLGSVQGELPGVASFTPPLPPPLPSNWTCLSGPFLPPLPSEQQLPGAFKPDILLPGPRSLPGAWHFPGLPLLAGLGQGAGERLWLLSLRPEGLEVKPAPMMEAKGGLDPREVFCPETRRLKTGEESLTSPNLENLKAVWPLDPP
# How it was run: as §1
# ETS2 = molecular target: T8, ETS2 (Homo sapiens, UniProt P15036 1-469)
# T8 sequence: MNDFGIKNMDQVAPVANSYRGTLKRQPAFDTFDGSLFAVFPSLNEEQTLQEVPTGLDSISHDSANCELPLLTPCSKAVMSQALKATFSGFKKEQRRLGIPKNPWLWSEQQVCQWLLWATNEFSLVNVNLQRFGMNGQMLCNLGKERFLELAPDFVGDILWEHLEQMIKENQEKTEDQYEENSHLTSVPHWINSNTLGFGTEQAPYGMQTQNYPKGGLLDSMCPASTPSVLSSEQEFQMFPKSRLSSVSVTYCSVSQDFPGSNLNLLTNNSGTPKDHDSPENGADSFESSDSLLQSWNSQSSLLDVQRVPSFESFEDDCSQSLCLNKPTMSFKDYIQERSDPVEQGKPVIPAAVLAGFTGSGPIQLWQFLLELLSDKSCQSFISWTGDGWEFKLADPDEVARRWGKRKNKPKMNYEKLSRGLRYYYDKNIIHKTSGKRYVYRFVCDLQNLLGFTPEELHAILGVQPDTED
# How it was run: as §1
# SPDEF = molecular target: T9, SPDEF (Homo sapiens, UniProt O95238 1-335)
# T9 sequence: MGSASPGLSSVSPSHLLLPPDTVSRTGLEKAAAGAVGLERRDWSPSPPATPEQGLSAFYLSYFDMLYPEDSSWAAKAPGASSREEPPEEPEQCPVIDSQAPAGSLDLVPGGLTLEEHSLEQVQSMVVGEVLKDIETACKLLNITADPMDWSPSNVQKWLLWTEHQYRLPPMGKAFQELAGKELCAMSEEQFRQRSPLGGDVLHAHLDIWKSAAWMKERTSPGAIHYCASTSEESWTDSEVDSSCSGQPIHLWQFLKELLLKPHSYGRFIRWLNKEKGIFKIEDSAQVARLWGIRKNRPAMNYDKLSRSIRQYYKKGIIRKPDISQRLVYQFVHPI
# How it was run: as §1
# ETV7 = molecular target: T10, ETV7 (Homo sapiens, UniProt Q9Y603 1-341)
# T10 sequence: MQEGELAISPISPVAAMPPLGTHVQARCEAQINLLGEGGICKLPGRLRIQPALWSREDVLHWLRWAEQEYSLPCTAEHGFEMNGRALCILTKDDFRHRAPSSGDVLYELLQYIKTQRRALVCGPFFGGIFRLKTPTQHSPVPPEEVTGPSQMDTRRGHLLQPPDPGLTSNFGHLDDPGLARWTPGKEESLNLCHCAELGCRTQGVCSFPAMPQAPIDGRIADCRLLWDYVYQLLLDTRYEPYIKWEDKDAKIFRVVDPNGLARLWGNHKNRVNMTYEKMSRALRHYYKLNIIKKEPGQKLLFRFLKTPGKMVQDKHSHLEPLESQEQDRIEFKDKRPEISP
# How it was run: as §1
# ETV3 = molecular target: T11, ETV3 (Homo sapiens, UniProt P41162-2 1-143)
# T11 sequence: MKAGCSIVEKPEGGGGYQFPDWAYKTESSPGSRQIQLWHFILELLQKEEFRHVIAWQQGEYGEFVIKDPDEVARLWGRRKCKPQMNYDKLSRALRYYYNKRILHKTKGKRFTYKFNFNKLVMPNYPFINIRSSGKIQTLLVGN
# How it was run: as §1
# ETV6 = ETV6 (Homo sapiens, UniProt P41212 1-452)
# ETV6, sequence (P41212 whole entry): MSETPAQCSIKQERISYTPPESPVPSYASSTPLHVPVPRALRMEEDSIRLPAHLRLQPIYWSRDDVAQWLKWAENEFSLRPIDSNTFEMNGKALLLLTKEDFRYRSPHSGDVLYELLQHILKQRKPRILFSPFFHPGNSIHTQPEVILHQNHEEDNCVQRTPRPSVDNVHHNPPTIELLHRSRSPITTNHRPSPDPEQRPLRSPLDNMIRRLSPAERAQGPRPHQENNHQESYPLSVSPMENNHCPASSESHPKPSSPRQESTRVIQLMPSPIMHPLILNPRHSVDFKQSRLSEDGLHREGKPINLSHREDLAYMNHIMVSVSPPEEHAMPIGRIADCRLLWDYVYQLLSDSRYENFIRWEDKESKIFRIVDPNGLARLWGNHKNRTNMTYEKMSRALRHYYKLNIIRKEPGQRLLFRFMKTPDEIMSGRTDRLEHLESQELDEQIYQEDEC
# How it was run: as §1
# ELF5 = molecular target: T12, ELF5 (Homo sapiens, UniProt Q9UKW6-2 1-255)
# T12 sequence: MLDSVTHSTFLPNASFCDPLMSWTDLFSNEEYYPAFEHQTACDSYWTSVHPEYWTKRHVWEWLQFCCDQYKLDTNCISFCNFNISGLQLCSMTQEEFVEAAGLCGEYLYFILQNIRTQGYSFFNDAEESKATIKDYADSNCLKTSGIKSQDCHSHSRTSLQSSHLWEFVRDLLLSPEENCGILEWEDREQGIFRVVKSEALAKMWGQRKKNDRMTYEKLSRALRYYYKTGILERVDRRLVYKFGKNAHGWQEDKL
# How it was run: as §1
Sequence,binding signal (FEV),binding signal (ETV5),binding signal (SPIC),binding signal (ELF4),binding signal (ELK4),binding signal (ETV2),binding signal (ELF3),binding signal (ETV1),binding signal (ERF),binding signal (ETV3L),binding signal (ETS2),binding signal (SPDEF),binding signal (ETV7),binding signal (ETV3),binding signal (ETV6),binding signal (ELF5)
ACACCT,"1.03 fold enrichment (6-mer frequency, TF over GST control)","1.03 fold enrichment (6-mer frequency, TF over GST control)","1.04 fold enrichment (6-mer frequency, TF over GST control)","1.11 fold enrichment (6-mer frequency, TF over GST control)","1.1 fold enrichment (6-mer frequency, TF over GST control)","1.03 fold enrichment (6-mer frequency, TF over GST control)","1.03 fold enrichment (6-mer frequency, TF over GST control)","1.13 fold enrichment (6-mer frequency, TF over GST control)","1.14 fold enrichment (6-mer frequency, TF over GST control)","1.15 fold enrichment (6-mer frequency, TF over GST control)","1.05 fold enrichment (6-mer frequency, TF over GST control)","1.05 fold enrichment (6-mer frequency, TF over GST control)","1.11 fold enrichment (6-mer frequency, TF over GST control)","1.08 fold enrichment (6-mer frequency, TF over GST control)","1.06 fold enrichment (6-mer frequency, TF over GST control)",–
GATAGC,"1.07 fold enrichment (6-mer frequency, TF over GST control)","1.04 fold enrichment (6-mer frequency, TF over GST control)","1.07 fold enrichment (6-mer frequency, TF over GST control)","1.06 fold enrichment (6-mer frequency, TF over GST control)","1.03 fold enrichment (6-mer frequency, TF over GST control)","1.18 fold enrichment (6-mer frequency, TF over GST control)","1.08 fold enrichment (6-mer frequency, TF over GST control)","1.02 fold enrichment (6-mer frequency, TF over GST control)","1.15 fold enrichment (6-mer frequency, TF over GST control)","1.06 fold enrichment (6-mer frequency, TF over GST control)","1.12 fold enrichment (6-mer frequency, TF over GST control)","1.05 fold enrichment (6-mer frequency, TF over GST control)","1.06 fold enrichment (6-mer frequency, TF over GST control)","1.05 fold enrichment (6-mer frequency, TF over GST control)","1.03 fold enrichment (6-mer frequency, TF over GST control)",–
GTATGC,"1.15 fold enrichment (6-mer frequency, TF over GST control)","1.17 fold enrichment (6-mer frequency, TF over GST control)","1.14 fold enrichment (6-mer frequency, TF over GST control)","1.16 fold enrichment (6-mer frequency, TF over GST control)","1.23 fold enrichment (6-mer frequency, TF over GST control)","1.25 fold enrichment (6-mer frequency, TF over GST control)","1.1 fold enrichment (6-mer frequency, TF over GST control)","1.12 fold enrichment (6-mer frequency, TF over GST control)","1.05 fold enrichment (6-mer frequency, TF over GST control)","1.23 fold enrichment (6-mer frequency, TF over GST control)","1.24 fold enrichment (6-mer frequency, TF over GST control)","1.18 fold enrichment (6-mer frequency, TF over GST control)","1.27 fold enrichment (6-mer frequency, TF over GST control)","1.24 fold enrichment (6-mer frequency, TF over GST control)","1.09 fold enrichment (6-mer frequency, TF over GST control)","1.11 fold enrichment (6-mer frequency, TF over GST control)"

# Reference: publication PMC7862700, “An all-to-all approach to the identification of sequence-specific readers for epigenetic DNA modifications on cytosine”
